# Data: PubChem BioAssay AID1508600 (Functional Genomics Laboratory (NCATS/FGL), 2020)
# The whole screen tested about 53,000 sequences, of which about 3,700 (7%) were called active.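 How the source made its calls: active means gene knockdowns whose robust z-score for IL-1 alpha signal is at least 2 or at most -2, so actives lie on both sides; inactive means the rest.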 Only a selection was taken, and actives are over-represented in it overall.
# Test: Components of the Cytosolic LPS Sensing Pathway: Gene Identification via Genome-wide siRNA Screen;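 further: robust z of the log signal after scaling to non-targeting control siRNA wells of the plate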
# Settings: RAW264.7 macrophages, IL-1a HTRF, actives lie on both sides, screened at 100 nM (by protocol), cells primed 5 h with Pam3CSK4 first
# Outline: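 Using IL-1a HTRF as read-out, the screen measured release from RAW264.7 cells after 48h siRNA knockdown (100 nM), 5 h Pam3CSK4 priming and 24 h cytosolic LipidA. Values were expressed relative to negative-control wells as robust z-scores.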
row,Sequence,z-score
1,GCCUGUGGUAGGAUACUAUTT against Denr,-0.964 (inactive)
2,GGGUUAGGCCAGUUCUGAUTT against Reg3d,-2.08 (active)
3,GGUCAACGUGUAUGUAUUUTT against Lrat,-1.27 (inactive)
4,GCGGAAUUGGAAAAUGCCGTT against Hbs1l,0.283 (inactive)
5,GGGAUGUGUCCUGACUUUUTT against Zfp941,-0.402 (inactive)
6,CGGAUUGUAAAGAACUGCATT against Sfrp1,-0.0934 (inactive)
7,CCCAAAGAUAGAGCUCUGUTT against Sec61a2,-1.94 (inactive)
8,CCAUGGCCUAGAGCUGGAUTT against Unc5cl,0.315 (inactive)
9,GCAUGACAGUCAACACAAGTT against Slc35f6,2.04 (active)
10,GGCUCCUACCAAUCUCACUTT against Calcr,-0.548 (inactive)
11,GCAAAUCCCAGCUCAAUGUTT against Zfp810,-1.65 (inactive)
12,CCAAGCUAUUGGCCCUGACTT against Defb38,0.251 (inactive)
13,GAACUCUCUCUUCAUCUGGTT against Cd300ld3,2.18 (active)
14,GGACCUGUUUUGGAAAUAUTT against Jchain,-0.613 (inactive)
15,GCUCAGCAGGAAAUAACAGTT against Ccdc90b,-2.06 (active)
16,GGGAACAAGUUGAGCUACUTT against Ebp,-0.0574 (inactive)
17,GGCAAAAGCACUGAAGAGATT against Ar,-0.63 (inactive)
18,GGGCUGAGGAGAAAAUGCATT against Meg3,-2.37 (active)
19,GGAACACCAUGAAGAAGACTT against Gabarap,-0.147 (inactive)
20,GCCACAGGCCAAGAUCAUUTT against Pafah1b2,-0.614 (inactive)
21,GGAGCUGAAGCAAAGACAGTT against Svbp,-0.599 (inactive)
22,GGCUACAACCAAAUCUUCATT against Papln,0.873 (inactive)
23,CCUAGGUUUGAAGACUCCCTT against Asphd2,-2.03 (active)

row,Sequence,z-score
1,GGAUGUUGUUUAUCGAGGATT against Med21,-0.572 (inactive)
2,CCACAUACUCUAAUGAAGUTT against Casp1,0.176 (inactive)
3,GCUGGCUAUACUUUACAACTT against Prkg1,2.11 (active)
4,GGGCGUAGAAACAGCAACUTT against Ushbp1,-2.14 (active)
5,GCAUAUGGACUUUCUGUCATT against Iws1,-0.157 (inactive)
6,GCCCAAAAAGGAAUUAAUUTT against Pak3,-0.176 (inactive)
7,GGAAGAAGAUAAAGAGCGGTT against Nrgn,-0.708 (inactive)
8,GCAGUUGAAUAUCAGACUGTT against Obox5,-0.973 (inactive)
9,CCUCUUCGGGAAAAUUCUATT against Dao,-0.083 (inactive)
10,CGGAGUGAAACUACUCAUUTT against Ckb,-0.773 (inactive)
11,GGGCUCCUGAGCCUCUUAATT against Sprr1a,2.29 (active)
12,GCCGUUAGAAACAAAGUCGTT against Taf3,-2.48 (active)
13,GGUUCCUUCGUGAAUGUCATT against Glp1r,0.0826 (inactive)
14,GGGUAUGGUUCUGUUGGCATT against Pxmp4,-1.45 (inactive)
15,GGACUUCAAGGAUAGUGAGTT against Osm,-1.13 (inactive)
16,CCAGGUUGAUGAUUUCAACTT against Tbcc,-1.43 (inactive)
17,GGGAAAAACACUUCUCACUTT against Slc35e2,-0.238 (inactive)
18,GAGAAACAACAAUUUGGGATT against Gm20815,2.07 (active)
19,GGAGCACAAUUCAAAUUCATT against Zbtb6,2.06 (active)
20,GGCGAUCUUUGGAAUUAGATT against Ing3,0.209 (inactive)
21,GCGGUUCUAAGGAUACCGATT against Txndc17,2.52 (active)
22,CGCUCUCUCUACAAAGGAUTT against A230052G05Rik,0.984 (inactive)
23,CCCUAAGGUGGCAGAAAUCTT against Atp1a2,-1.49 (inactive)

row,Sequence,z-score
1,GGCUACCAAGGCAGUUUCCTT against Glis1,-1.35 (inactive)
2,GGAAAUGUUGAAUCUUGCUTT against Mfsd4a,0.0725 (inactive)
3,GGCAUCUUUGGAGACUGGUTT against Sycn,0.598 (inactive)
4,CGAGAUGUACCUUGAUACUTT against Idh3a,1.44 (inactive)
5,CCUUAGGCAUGGUCUGGACTT against Gal3st2,0.897 (inactive)
6,GCGUAUGUACCGAUGGCAGTT against Mocs2,0.871 (inactive)
7,GGAGCCCAAAAAGAAGAAATT against Mrpl48,0.43 (inactive)
8,GGCUAACACUUAAAUUAGCTT against Atoh8,0.00248 (inactive)
9,GGGAAAAAUGGUCAGAUUATT against Colgalt2,-1.08 (inactive)
10,CCACUUUCAACCUGACCGUTT against Pcdhac2,0.345 (inactive)
11,CCACACCUUCAAAGCGAGATT against L3mbtl4,-0.104 (inactive)
12,CGUACCAUGUAAAUUCUAUTT against Impa1,0.843 (inactive)
13,GGAACAGGCCGAGUUAGUATT against Olfr414,1.45 (inactive)
14,CCAAAUCGCUUCACAUAAUTT against Atp6v1g2,-1.1 (inactive)
15,GGUGUGUUUUAUGUGUCCCTT against Ctif,2.62 (active)
16,GGCAAAAUUAGCAUCAAAGTT against Slc22a3,0.577 (inactive)
17,GCCAUUAAUGUACCAGGUUTT against Olfr894,-0.202 (inactive)
18,GCCGUAUUCAUUAAUAAAGTT against Ash1l,0.0753 (inactive)
19,CGACGAAUGUCCUGAACAUTT against Tmem106a,-0.193 (inactive)
20,GCUACAGAAACCCGGGUAGTT against Jsrp1,-1.46 (inactive)
21,GGCAAGAAAUUCUUCAGCATT against St8sia3,-1.38 (inactive)
22,GGUGUUUGCCUCAGAAAUCTT against Cdk17,-0.676 (inactive)
23,GGACCAGUUUAUCCAGCACTT against Mc3r,-0.699 (inactive)
